Test results: PubChem BioAssay
Activity calls are given as the source filed them. Unless noted, no rule for the calls is given here.

Legend:
[1] = compound effects on lung adenocarcinoma cell viability – A549, calcein-AM fluorescence, 48 h, basal, profiling panel (AID 1162); conditions: higher = more signal; also: test concentration not given here
[2] = compound effects on differentiated 3T3-L1 adipocyte viability – cell-based, 3T3-L1 adipocytes, calcein-AM fluorescence, 48 h, basal, profiling panel (AID 1163); conditions: 3T3-L1 adipocytes viability, higher = more signal; also: test concentration not given here
[3] = compound effects on hepatocellular carcinoma cell viability – HepG2, calcein-AM fluorescence, 48 h, basal, profiling panel (AID 1164); conditions: higher = more signal; also: test concentration not given here
[4] = compound effects on multiple myeloma cell viability – MM1S, calcein-AM fluorescence, 48 h, basal, profiling panel (AID 1165); conditions: higher = more signal; also: test concentration not given here
[5] = calcein-AM signal in unstimulated myeloma cells – cell-based, calcein-AM fluorescence, 48 h, PK04 Diversity Set, profiling panel (AID 1166); conditions: RPMI8226 myeloma viability, higher = more signal;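 also: cells grown under basal conditions without added stimulus; test concentration not given here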
[6] = JC-1 mitochondrial signal, unstimulated HepG2 cells – cell-based, JC-1 fluorescence, 24 h, 100 nL compound, profiling panel (AID 1167); conditions: HepG2 mitochondrial potential, higher = more signal; also: test concentration not given here
[7] = JC-1 mitochondrial signal, unstimulated adipocytes – cell-based, JC-1 fluorescence, 3T3-L1 adipocytes, 24 h, 100 nL compound, profiling panel (AID 1168); conditions: JC-1 mitochondrial fluorescence, higher = more signal, called active from +8 up or from −8 down; also: test concentration not given here
[8] = JC-1 mitochondrial signal, unstimulated myeloma cells – cell-based, JC-1 fluorescence, RPMI8226, 24 h, 100 nL compound, profiling panel (AID 1169); conditions: JC-1 mitochondrial potential fluorescence, higher = more signal; also: test concentration not given here
[9] = JC-1 mitochondrial signal, unstimulated MM1S myeloma – cell-based, JC-1 fluorescence, 24 h, 100 nL compound, profiling panel (AID 1170); conditions: MM1S mitochondrial potential, higher = more signal; also: test concentration not given here
[10] = resazurin metabolic signal in A549 cells – cell-based, resazurin fluorescence, 24 h, PK04 Diversity Set, profiling panel (AID 1171); conditions: A549 viability, higher = more signal, called active from +8 up or from −8 down; also: test concentration not given here
[11] = resazurin metabolic signal in HepG2 cells – cell-based, resazurin fluorescence, 24 h, PK04 Diversity Set, profiling panel (AID 1172); conditions: HepG2 viability, higher = more signal; also: test concentration not given here
[12] = budding yeast growth changes without added modifier – OD600, strain BY4716, 24 h, basal condition, primary screen (AID 1173); conditions: S. cerevisiae BY4716 growth, OD600, 24 h; higher = more signal, called active from +8 up or from −8 down
[13] = viability profiling in MM1S myeloma cells – cell-based, resazurin fluorescence, basal, 24 h, PK04 Diversity Set, profiling panel (AID 1174); conditions: higher = more signal, called active from +8 up or from −8 down; also: test concentration not given here
[14] = target: Dihydroorotate dehydrogenase (quinone), mitochondrial (Plasmodium falciparum (isolate 3D7)) (UniProt Q08210); assay: inhibition of P. falciparum DHODH – biochemical, C-terminal His tag, absorbance 600 nm, primary screen (AID 1175); conditions: PfDHODH enzyme, DCIP absorbance 600 nm; higher = more signal, called active from +8 up or from −8 down;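 also: recombinant parasite enzyme with a five histidine tag at its C terminus; test concentration not given here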
Sequence of Dihydroorotate dehydrogenase (quinone), mitochondrial (Plasmodium falciparum (isolate 3D7)) (Q08210 whole entry, looked up): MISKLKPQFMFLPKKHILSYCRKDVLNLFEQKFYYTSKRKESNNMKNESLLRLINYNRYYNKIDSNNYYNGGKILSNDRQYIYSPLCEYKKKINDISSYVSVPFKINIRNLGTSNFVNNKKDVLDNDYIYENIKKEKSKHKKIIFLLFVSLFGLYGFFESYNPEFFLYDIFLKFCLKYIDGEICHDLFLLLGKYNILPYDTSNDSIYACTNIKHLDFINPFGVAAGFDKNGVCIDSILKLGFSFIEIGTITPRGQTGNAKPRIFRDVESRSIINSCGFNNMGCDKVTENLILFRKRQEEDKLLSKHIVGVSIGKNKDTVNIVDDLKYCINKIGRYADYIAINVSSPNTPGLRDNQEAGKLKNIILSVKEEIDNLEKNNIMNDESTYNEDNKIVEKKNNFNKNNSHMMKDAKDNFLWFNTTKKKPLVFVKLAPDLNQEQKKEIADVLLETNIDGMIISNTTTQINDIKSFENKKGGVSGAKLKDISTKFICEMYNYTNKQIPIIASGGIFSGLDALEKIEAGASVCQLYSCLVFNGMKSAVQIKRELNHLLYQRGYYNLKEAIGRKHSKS

[15] = inhibition of PAO1 biofilm formation – strain PAO1, LB-PBS medium, absorbance 600 nm, primary screen (AID 1176); also: test concentration not given here; conditions: P. aeruginosa PAO1 growth/biofilm, A600, 12 h; higher = more signal
[16] = growth modulation of vineyard yeast isolate – strain RM11-1a, OD600, basal, 24 h, primary screen (AID 1177);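 also: cultures grown under basal conditions with no added stressor; test concentration not given here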; conditions: S. cerevisiae RM11-1a growth, OD600, 24 h; higher = more signal, called active from +8 up or from −8 down
[17] = growth of efflux-deficient E. coli DRC39 – strain DRC39, OD650, 24 h, E. coli filamentation inducers, primary screen (AID 1178);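 also: growth measured as culture turbidity by optical density at 650 nm; test concentration not given here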; conditions: E. coli DRC39 acrAB, higher = more signal, called active from +8 up or from −8 down
[18] = growth of efflux-deficient E. coli DRC39 – strain DRC39, OD650, 48 h, E. coli filamentation inducers, primary screen (AID 1179);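 also: screen aims at cell division blockers that make cells filament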; conditions: E. coli DRC39 delta-acrAB growth, higher = more signal, called active from +8 up or from −8 down
[19] = viability profiling in RPMI8226 myeloma cells – cell-based, resazurin fluorescence, basal, 24 h, PK04 Diversity Set, profiling panel (AID 1180); conditions: higher = more signal;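 also: RPMI8826 multiple myeloma cell line at 5000 cells per well; test concentration not given here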
[20] = target: E3 ubiquitin-protein ligase XIAP (Homo sapiens) (UniProt P98170); assay: small molecules binding XIAP protein – biophysical, small-molecule microarray, fluorescence 635 nm, primary screen (AID 1181); conditions: higher = more signal;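 also: score merges 667 nm emission and signal to noise over triplicate slides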
Sequence of E3 ubiquitin-protein ligase XIAP (Homo sapiens) (P98170 whole entry, looked up): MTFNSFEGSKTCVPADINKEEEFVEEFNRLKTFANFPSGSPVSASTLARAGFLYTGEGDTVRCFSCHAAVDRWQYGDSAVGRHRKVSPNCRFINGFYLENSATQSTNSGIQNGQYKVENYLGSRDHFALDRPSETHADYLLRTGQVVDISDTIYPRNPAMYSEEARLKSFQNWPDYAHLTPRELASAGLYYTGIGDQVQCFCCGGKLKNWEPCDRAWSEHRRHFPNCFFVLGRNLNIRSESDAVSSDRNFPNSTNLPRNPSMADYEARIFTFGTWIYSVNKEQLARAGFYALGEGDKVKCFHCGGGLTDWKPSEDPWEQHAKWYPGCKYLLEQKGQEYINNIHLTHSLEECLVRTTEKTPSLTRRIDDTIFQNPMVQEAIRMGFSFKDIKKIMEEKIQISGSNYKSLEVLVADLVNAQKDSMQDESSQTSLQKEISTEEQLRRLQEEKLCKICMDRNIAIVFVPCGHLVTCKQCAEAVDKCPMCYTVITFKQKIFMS

| SMILES | z-score [1] | z-score [2] | z-score [3] | z-score [4] | z-score [5] | z-score [6] | z-score [7] | z-score [8] | z-score [9] | z-score [10] | z-score [11] | z-score [12] | z-score [13] | composite z-score [14] | z-score [15] | z-score [16] | z-score [17] | z-score [18] | z-score [19] | composite z-score [20] |
| --- | --- | --- | --- | --- | --- | --- | --- | --- | --- | --- | --- | --- | --- | --- | --- | --- | --- | --- | --- | --- |
| CCOC(=O)C1=C[C@@H](c2ccccc2)N(S(=O)(=O)c2ccc(C)cc2)[C@H]1c1ccc(F)cc1 | -1.39 | -0.498 | -2.67 | -2.06 | -1.34 | 2.45 | -1.16 (inactive) | -0.118 | -0.00719 | 1.04 (inactive) | -0.296 | 1.87 (inactive) | -0.648 (inactive) | -0.102 (inactive) | 0.216 (inactive) | 2.33 (inactive) | -0.213 (inactive) | -0.283 (inactive) | -2.21 | 0.155 |
| CC1CC/C=C\[C@H]2OC34C=CCN(Cn5nnc6ccccc65)C(=O)[C@H]3N(C(C)CO)C(=O)[C@@H]4C2C(=O)O1 (stereo not given in full) | 0.151 | -0.14 | 0.203 | 0.835 | 0.182 | 0.236 | -0.087 (inactive) | 0.128 | -0.731 | 0.0113 (inactive) | 0.142 | -0.0496 (inactive) | 0.035 (inactive) | 0.853 (inactive) | -0.0837 (inactive) | 0.472 (inactive) | 0.756 (inactive) | 0.665 (inactive) | 0.0911 | 0.282 |
| COC(=O)[C@@]1(Cc2ccccc2CN=[N+]=[N-])N=C(c2ccc(OCCCO)cc2)O[C@H]1c1ccccc1N=[N+]=[N-] | -2.1 | 0.0397 | -2.36 | -2.99 | -3.63 | -0.00729 | -0.222 (inactive) | -1.19 | -2.29 | -1.35 (inactive) | -0.806 | 1.49 (inactive) | -3.44 (inactive) | 3.12 (inactive) | 1.69 (inactive) | 2.6 (inactive) | 0.365 (inactive) | -0.762 (inactive) | -3.59 | -0.0095 |
| CC(C)C[C@@H]1NC(=O)[C@H]2C[C@@H](C(=O)NCCCCCC[N+](C)(C)C)[C@@H](c3ccc(O)cc3)N2C1=O | -0.547 | -0.304 | -1.01 | -0.0171 | 0.0824 | -0.575 | 0.177 (inactive) | -0.342 | -0.958 | 1.09 (inactive) | 1.27 | -0.213 (inactive) | 0.771 (inactive) | -1.51 (inactive) | -1.04 (inactive) | 0.817 (inactive) | 0.385 (inactive) | 0.19 (inactive) | 0.985 | -0.176 |
| COCCOC(=O)N1C(=O)[C@@]2(c3cc(C#CCCO)ccc31)[C@H](c1ccc(OCCO)cc1)N1[C@H](c3ccccc3)[C@H](c3ccccc3)OC(=O)[C@H]1[C@@H]2C(=O)NC[C@H](O)c1ccccc1 | 0.0831 | 1.33 | -0.796 | 0.0067 | -1.06 | -0.0377 | 0.357 (inactive) | 0.0686 | -0.709 | 0.703 (inactive) | 0.542 | 1.64 (inactive) | -0.149 (inactive) | 1.06 (inactive) | 1.39 (inactive) | 2.33 (inactive) | 0.0733 (inactive) | -0.534 (inactive) | 0.471 | 0.106 |
| CCc1cccc(NC(=O)O[C@H]2[C@H](OC(=O)Nc3ccccc3)[C@@H](OC(=O)Nc3ccccc3)[C@@H](OC)O[C@@H]2CO)c1 | -2.42 | 1.1 | -4.04 | -3.01 | -4.29 | -0.501 | 0.963 (inactive) | -1.21 | -1.53 | -4.14 (inactive) | -2.9 | 0.28 (inactive) | -5.58 (inactive) | 0.189 (inactive) | 0.497 (inactive) | 2.4 (inactive) | 1.47 (inactive) | 0.711 (inactive) | -4.86 | 0.0153 |
| C=C(C)[C@@H]1CC=C(C(O)C2C=CC3C(=O)NC(=O)C3N2Nc2ccccn2)CC1 (stereo not given in full) | -0.592 | -1.11 | -0.914 | 0.0217 | -0.97 | -1.66 | 0.344 (inactive) | 0.921 | -0.0607 | -0.981 (inactive) | -1.3 | -0.252 (inactive) | -1.48 (inactive) | 0.291 (inactive) | 1.99 (inactive) | -0.0819 (inactive) | -0.575 (inactive) | -0.339 (inactive) | -2.2 | 0.287 |
| Cc1ccc(S[C@]2(C(=O)NC(C)C)CC(=O)N(Cc3cc(C(F)(F)F)cc(C(F)(F)F)c3)[C@@H]2c2ccc(CO)cc2I)cc1 | 0.813 | -0.477 | 0.678 | -1.66 | -2.24 | 0.517 | 0.667 (inactive) | -0.455 | -1.79 | -0.101 (inactive) | 0.53 | -2.86 (inactive) | -2.27 (inactive) | 0.4 (inactive) | 0.447 (inactive) | -0.59 (inactive) | 0.498 (inactive) | 1.02 (inactive) | -2.55 | -0.209 |
| Cc1ccc(N2C(=O)c3ccccc3[C@@H](C(=O)NCC(F)(F)F)[C@@H]2c2ccc(CO)cc2)nc1 | 0.312 | 0.603 | 0.471 | 0.0049 | 0.51 | 1.04 | 0.884 (inactive) | -0.223 | 0.0421 | 0.547 (inactive) | 0.129 | -0.789 (inactive) | 1.21 (inactive) | -0.417 (inactive) | 0.429 (inactive) | -0.872 (inactive) | 0.419 (inactive) | 0.127 (inactive) | 0.607 | -0.227 |
